High-throughput results from PubChem BioAssay.
A selection: hits, their analogues and other compounds. The true share with any hit is near 2.6%.
CRFR2-BP antag = antagonists of CRF-binding protein/CRF-R2 receptor complex; hit rate 0.59% among 350,000; AID 588475; inhibition, % at 11.8 µM; HEK293 CRF-R2/CRF-BP, CRF-induced calcium fluorescence;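 active = inhibition of the ligand-induced calcium signal above about 50% at the single tested concentration, limit read from the data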
IDE cell activ = IDE (human) activation, cell-based; P14735; HEK cells, FAbeta-B cleavage, fluorescence polarization; 0% vehicle, 100% cell-free pure enzyme wells; activation, % at 5.96 µM; hit rate 0.073% among 340,000;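 active = activation above the mean of all tested compounds plus 3 SD, set per screening campaign, cut at about 17% in these data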
Target sequence (P14735 whole entry, looked up): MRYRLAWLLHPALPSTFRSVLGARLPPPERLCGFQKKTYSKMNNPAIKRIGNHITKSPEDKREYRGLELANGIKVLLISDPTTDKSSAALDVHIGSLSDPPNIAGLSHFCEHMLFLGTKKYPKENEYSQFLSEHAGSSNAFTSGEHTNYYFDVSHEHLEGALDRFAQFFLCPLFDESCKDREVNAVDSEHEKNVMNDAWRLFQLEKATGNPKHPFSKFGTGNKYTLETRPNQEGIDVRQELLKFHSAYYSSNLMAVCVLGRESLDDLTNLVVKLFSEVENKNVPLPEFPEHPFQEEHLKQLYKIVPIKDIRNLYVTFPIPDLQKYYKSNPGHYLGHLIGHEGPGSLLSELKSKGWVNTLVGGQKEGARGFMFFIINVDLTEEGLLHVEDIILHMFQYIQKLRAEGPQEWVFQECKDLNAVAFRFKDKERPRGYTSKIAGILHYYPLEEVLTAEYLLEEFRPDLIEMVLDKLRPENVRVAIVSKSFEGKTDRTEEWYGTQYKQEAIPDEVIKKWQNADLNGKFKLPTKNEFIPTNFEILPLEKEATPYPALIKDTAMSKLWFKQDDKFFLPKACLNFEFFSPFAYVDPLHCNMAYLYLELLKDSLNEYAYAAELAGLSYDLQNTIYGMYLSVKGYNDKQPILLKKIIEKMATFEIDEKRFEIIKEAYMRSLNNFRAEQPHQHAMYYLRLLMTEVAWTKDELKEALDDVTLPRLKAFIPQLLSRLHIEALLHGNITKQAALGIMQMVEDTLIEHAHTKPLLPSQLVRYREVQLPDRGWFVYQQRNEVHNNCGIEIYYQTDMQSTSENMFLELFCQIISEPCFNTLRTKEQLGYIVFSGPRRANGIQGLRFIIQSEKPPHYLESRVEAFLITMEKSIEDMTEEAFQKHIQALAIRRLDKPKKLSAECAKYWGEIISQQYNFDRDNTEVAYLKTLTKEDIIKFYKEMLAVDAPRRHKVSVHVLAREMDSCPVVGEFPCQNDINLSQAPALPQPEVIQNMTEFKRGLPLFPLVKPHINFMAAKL
TPT1 inh = C. albicans TPT1 enzyme inhibition | recombinant caTPT1, FP RNA substrate dephosphorylation | inhibition, % at 5 µM | hit rate 0.81% among 300,000 | AID 1962;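 active = inhibition above the mean of all tested compounds plus 3 SD, set per screening campaign, cut at about 24% in these data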
IDE cell inh = cellular human IDE inhibition | P14735 | HEK cells, FAbetaB cleavage, fluorescence polarization | inhibition, % at 5.59 µM | hit rate 0.41% among 320,000 | AID 434962;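 active = percent inhibition above the average of all tested compounds plus 3 SD, set per screening campaign, cut at about 16% in these data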;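 also: IDE supplied by intact live HEK cells; FP after avidin binding of uncleaved biotin substrate so inhibition keeps polarization high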
Myeloid diff 2 = promotes myeloid progenitor differentiation; ER-HoxA9 myeloid progenitors, lysozyme-GFP differentiation, flow cytometry; calls only at 10 µM; hit rate 1% among 360,000;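 active = normalized GFP-positive differentiation at or above the plate's own cutoff, the solvent-only control mean plus 3 SD; inconclusive = no clear call, values can overlap the other calls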;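 also: cells exposed to compound for four days before flow analysis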
CRFBP-R2 agonist = CRF-BP/CRF-R2 complex agonism; HEK293 CRF-R2/CRF-BP, calcium dye fluorescence (FLIPR); percent of saturating CRF peptide response; hit rate 0.46% among 350,000; activation, % at 13.2 µM; AID 588473;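 active = activation of at least 50%, plus an integration ratio under a set limit after plate pattern correction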
Of the large screens only hits and unclear results are named; the others gave an inactive call.

CCN(CC)S(=O)(=O)c1cc(NC(=O)Cc2ccc(S(=O)(=O)N3CCOCC3)s2)ccc1Cl	none (no result: TPT1 inh, IDE cell inh)
O=C(NC1CCCCC1)C1CCN(S(=O)(=O)c2cccc3nsnc23)CC1	none
Cc1ccc2c(c1)C(C)CC(C)(C)N2C(=O)CN1CCN(C)CC1 (centres undefined)	CRFR2-BP antag 68
CC12CN(NC(=O)c3ccccc3F)C3(C#N)CC1CCC23C (centres undefined)	none
O=C(COc1cccnc1[N+](=O)[O-])N1N=C(c2ccc(Cl)cc2)CC1c1ccco1 (centres undefined)	Myeloid diff 2 active
Cc1cc(Br)ccc1SCC(=O)OCC(=O)c1c(N)n(C)c(=O)n(C)c1=O	Myeloid diff 2 active
N#C/C(=N\Nc1ccc(S(=O)(=O)N2CCOCC2)cc1)C(N)=S	Myeloid diff 2 active
NS(=O)(=O)c1ccc(CCn2c(=S)[nH]c3ccc(F)cc3c2=O)cc1	none
O=C(Cc1ccccc1)NCC(=O)OC(c1ccccc1)c1ccccc1	CRFR2-BP antag 81.8
O=S(=O)(NC1CCCCC1N1CCOCC1)c1ccc(Cl)cc1 (centres undefined)	CRFBP-R2 agonist 133
O=C(Cn1ncc2c(=O)oc3ccccc3c21)N1CCCN(Cc2ccccc2F)C1	Myeloid diff 2 active
CC(NC(=O)Nc1nnc(C(F)(F)F)s1)(C(F)(F)F)C(F)(F)F	CRFBP-R2 agonist 59
Cc1cc(C(=O)CN2C(=O)NC(C)(CC(C)C)C2=O)c(C)n1-c1ccc2c(c1)OCO2 (centres undefined)	CRFR2-BP antag 80
COc1cccc(C(=O)NCc2nnc(SCC(=O)Nc3nccs3)n2-c2cccc(C)c2)c1	none
CN(C)CCCN(C(=O)CCc1ccccc1)c1nc2ccc(Br)cc2s1	IDE cell activ 29
CC1=C(C(=O)NCc2ccc(Cl)cc2)C2(CCC(C)CC2)OC1=O (centres undefined)	none
Cc1cc(C)c2c(=O)[nH]c(=O)n(Cc3ccccc3)c2n1	none
O=C(NC1CCCCC1)N1CCN(C(c2ccccc2)c2ccccc2)CC1	none
Cc1cc(N/N=C/c2ccc(F)cc2)nc(-n2nc(C)cc2C)n1	none (no result: IDE cell activ)
C/C(=N\NC(=S)Nc1cc(S(=O)(=O)N2CCOCC2)ccc1Cl)c1ccc(N2CCOCC2)cc1	Myeloid diff 2 active
CSCCC(NC(=O)c1cccc(S(=O)(=O)N2CCN(C(C)=O)CC2)c1)c1nc2ccccc2[nH]1 (centres undefined)	none (no result: TPT1 inh, IDE cell inh)
CNc1nc(Oc2ccc3sc(C)nc3c2)c2sccc2n1	none (no result: CRFR2-BP antag, IDE cell activ, TPT1 inh, IDE cell inh, CRFBP-R2 agonist)
Clc1ccc(-c2nnc(NCc3ccccc3)c3ccccc23)cc1	CRFR2-BP antag 52.3
COc1ccc2noc3c2c1C(=O)c1ccccc1-3	IDE cell activ 38.3, Myeloid diff 2 active, CRFBP-R2 agonist 168.6
CCCCC(=O)N(CCC)CCC	none (no result: TPT1 inh, IDE cell inh)
Cc1ccc(-n2nnnc2Sc2nc([N+](=O)[O-])nn2C)c(C)c1	none
COc1cccc2cc(C(C)N(CCCN3CCOCC3)C(=S)Nc3ccc(C)c(C)c3)oc12 (centres undefined)	none
C/C(=N/NC(=O)CNC(=O)c1cccnc1)c1ccc(Cl)c(Cl)c1	none
Cc1ccc([N+](=O)[O-])cc1N=Nc1c(C)[nH]n(C(N)=S)c1=O	none
CN1C(=O)C(N=Nc2ccc([N+](=O)[O-])cc2)SC1=S (centres undefined)	CRFR2-BP antag 68.1, CRFBP-R2 agonist 70.3 (no result: TPT1 inh, IDE cell inh)
COc1ccc(C(C)=NNc2ccc([N+](=O)[O-])cc2S(=O)(=O)Nc2ccccc2C(=O)O)c(OC)c1	CRFR2-BP antag 66 (no result: TPT1 inh)
CCC(=O)/C=C1/Sc2ccccc2N1CC	none
Cc1ccc(NC(=O)CN2CCC(Cc3ccccc3)CC2)cc1S(=O)(=O)N(C)C	Myeloid diff 2 active
Cc1cccc(CS(=O)(=O)c2nnc([C@H](Cc3ccccc3)NC(=O)OC(C)(C)C)o2)c1	TPT1 inh 67
CC(C)Cn1c(N)c(C(=O)NCC2CCCO2)c2nc3ccccc3nc21 (centres undefined)	Myeloid diff 2 active
CCCOc1ccc(-c2nc(C#N)c(N3CCN(C)CC3)o2)cc1	none
COC(=O)Cc1ccc(NC(=S)NC2CC2)cc1	Myeloid diff 2 active
COc1ccccc1NC(=O)C(C)Sc1nnnn1C (centres undefined)	none
COc1ccccc1C1C(C(=O)c2sc(C)nc2C)=C(O)C(=O)N1CCN1CCOCC1 (centres undefined)	CRFR2-BP antag 94
CCS(=O)(=O)Nc1ccc(-c2nc3cccnc3s2)cc1	CRFBP-R2 agonist 89
CCOc1ccc(CCNS(=O)(=O)c2ccc3c(c2)NC(=O)CO3)cc1OCC	none
Cc1nnc(-c2cccc(Br)c2)c2cn(-c3ccccc3)nc12	Myeloid diff 2 active
CCN(C(=O)CSc1n[nH]c(-c2ccc(OC)cc2)n1)c1c(N)n(Cc2ccccc2)c(=O)[nH]c1=O	Myeloid diff 2 active (no result: TPT1 inh, IDE cell inh)
Cc1ccc(NC(=O)COc2cccc(Oc3ccccc3)c2)cc1S(=O)(=O)N1CCOCC1	none (no result: TPT1 inh)
Cc1cc(Br)ccc1SCC(=O)OCC(=O)NC(C)c1ccccc1 (centres undefined)	none
C=CCN1CC(=O)N2C(c3ccccc3)c3[nH]c4ccccc4c3C[C@H]2C1=O (some centres undefined)	none (no result: TPT1 inh, IDE cell inh)
CC(C)CCC1(CCO)C(=O)N=C(N)NC1=O (centres undefined)	none (no result: TPT1 inh, IDE cell inh)
Cc1cc(C)cc(NC(=O)N2CCC(NC(=O)c3ccco3)CC2)c1	Myeloid diff 2 inconclusive
Cc1ccc(C2=NN(C(=O)CSc3nccn3C)C(c3ccco3)C2)cc1 (centres undefined)	Myeloid diff 2 active
Cc1ccc(Cl)c2sc(N3CCN(C(=O)c4ccco4)CC3)nc12	none
O=c1cc(-c2ccc(O)cc2)oc2c1ccc1ccccc12	none (no result: TPT1 inh)
CCN(CC)S(=O)(=O)c1ccc(Cl)c(C(=O)OC)c1	Myeloid diff 2 active
CCC1CN(C(=O)N2CCC(C(=O)Nc3ccccc3F)CC2)c2ccccc2O1 (centres undefined)	none
COc1cccc(C(NC(C)=O)c2nc(-c3ccccc3)cs2)c1 (centres undefined)	none (no result: CRFR2-BP antag, IDE cell activ, TPT1 inh, IDE cell inh, CRFBP-R2 agonist)
O=C(Nc1nnc(-c2ccccc2Cl)o1)c1nc2ccccc2s1	CRFBP-R2 agonist 140
Cc1cccc(C)c1NC(=O)COC(=O)c1cc[n+]([O-])cc1	none
Cc1cc(C)nc(NC(=O)/C=C/c2ccccc2Cl)n1	Myeloid diff 2 active
CCc1nnc(NC(=O)CSc2nnc3scc(-c4ccc(C)cc4)n23)s1	none
CCOC(=O)Cc1csc(NC(=O)C(C)(C)CC)n1	none
c1ccc2c(CN3CCCCC3)csc2c1	CRFBP-R2 agonist 96
COc1ccc(/C(C)=N/NC(=O)CNC(=O)/C=C\c2ccccc2OC)c(OC)c1	none
CC1(C)Cc2ccccc2C2CC(O)C(=O)N21 (centres undefined)	Myeloid diff 2 active
COc1ccc(OC)c(S(=O)(=O)N(C(C)=O)c2ccc3oc(=O)sc3c2)c1	none
CCC(C)OC(=O)C1=C(C)NC2=C(C(=O)C(C(=O)OC)C(C)C2)C1c1ccc(N(C)C)cc1 (centres undefined)	IDE cell activ 17
Cc1cc2nc3c(=O)[nH]c(=O)[nH]c3nc2c([N+](=O)[O-])c1N	IDE cell activ 20.9, CRFBP-R2 agonist 59.7 (no result: TPT1 inh, IDE cell inh)
Cc1ccc(/C=C2\Oc3c(ccc(O)c3CN3CCN(C)CC3)C2=O)cc1	none
CCCOc1ccc(N)cc1N	Myeloid diff 2 active
